We go through eight molecules from PubChem BioAssay (NCATS).

Structures are written as SMILES. Inconclusive results are not listed. A number with no mark means an inactive call. Active and inactive are the calls of the source. Unless noted, the call rests on the fitted dose curve; in most records, active means well fitted curve in the direction sought with a large enough effect; inconclusive means small, poorly fitted or top-dose-only effect, or another doubt; inactive means no such curve, though single readings can be large; an effect the other way counts as inactive or inconclusive.

The nature of test [1]: Cell Viability - NIH 3T3 (AID 541).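 Further: cells exposed to compound for 40 hours; nearly all actives have a fitted effect of over 25% in size.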 Further: potency means the concentration at half of the fitted maximal effect.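 On activity change, negative = cytotoxicity: plate controls were DMSO alone for no effect and tamoxifen positive control for full effect.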 The settings on record: NIH 3T3 cell viability, qHTS; activity change, negative = cytotoxicity: at 92.2 µM (top of the series). An outline of the steps:
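qHTS format; 40 hr compound exposure, 37 °C; CellTiter-Glo luminescence (cellular ATP) read-out after 20 min at RT. Decrease in ATP = cytotoxicity; AC50 from standard Hill fit.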
(In general: qHTS replaces the single test concentration by a dilution series.)

Test [2] is described as follows: Cell Viability - LYMP2-002 (AID 977). Further: potency means the concentration at half of the fitted maximal effect. In outline:
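Human lymphoblastoid cells, 2500/well, complete medium; 5 h 37 C settle; compound 24 h 37 C; CellTiter-Glo, 30 min RT; luminescence. Decrease in ATP = cytotoxicity; AC50 via Hill equation.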

Test [3] is described as follows: Cell Viability - LYMP2-006 (AID 978). Further: nearly all actives have a fitted effect of over 60% in size. Further: potency means the concentration at half of the fitted maximal effect. On activity change, negative = cytotoxicity: on the % scale 0 is the no-effect control and ±100 the full control effect. An outline of the steps:
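Potency values are Hill-fit AC50s for decreases in intracellular ATP (CellTiter-Glo luminescence). LYMP2-006 lymphoblastoid cells, 2500 per well, were exposed to compound in complete culture medium for 24 hr at 37 C.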

The nature of test [4]: Cell Viability - LYMP2-010 (AID 981). Further: nearly all actives have a fitted effect of over 55% in size. Further: potency means the concentration at half of the fitted maximal effect. An outline of the steps:
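qHTS cytotoxicity, 1536-well: 2500 cells/well, 5 hr settle, 24 hr compound at 37 C, CellTiter-Glo 30 min RT, luminescence read. Decrease in ATP = toxicity; AC50 via standard Hill equation. Positive control tetraoctylammonium bromide.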

Test [5] is described as follows: Cell Viability - LYMP2-012 (AID 982).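 Further: cellular ATP by luciferase luminescence where a drop means cytotoxicity; cells exposed to compound for one day before reading; nearly all actives have a fitted effect of over 55% in size.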 Further: potency means the concentration at half of the fitted maximal effect.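 On activity change, negative = cytotoxicity: 0% = DMSO only and full loss = 92 µM tetraoctylammonium bromide.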
The nature of test [6]: Cell Viability - LYMP2-016 (AID 984). Further: nearly all actives have a fitted effect of over 55% in size. Further: potency means the concentration at half of the fitted maximal effect. On activity change, negative = cytotoxicity: on the % scale 0 is the no-effect control and ±100 the full control effect. In outline: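 Cytotoxicity was scored by luminescent ATP content (CellTiter-Glo) after 24 h compound exposure at 37 C of a human lymphoblastoid line at 2500 cells/well. Concentration-response data were fitted to the Hill equation for AC50.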
The nature of test [7]: Cell Viability - LYMP2-018 (AID 985). Further: nearly all actives have a fitted effect of over 50% in size. Further: potency means the concentration at half of the fitted maximal effect.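 On activity change, negative = cytotoxicity: plate controls were DMSO only for no effect and tetraoctylammonium bromide at 92 µM for full effect.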 In outline:
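2500 cells/well; 5 hr 37 C; cmpd 24 hr 37 C, complete medium; CellTiter-Glo 30 min RT; luminescence. Tetraoctylammonium bromide positive control. AC50 via Hill fit.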

The nature of test [8]: Cell Viability - LYMP2-020 (AID 986). Further: nearly all actives have a fitted effect of over 55% in size. Further: potency means the concentration at half of the fitted maximal effect. In outline:
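qHTS, 2500 cells/well; 5 hr then 24 hr compound exposure, 37 C; CellTiter-Glo luminescence after 30 min RT; ATP decrease taken as cytotoxicity; AC50 via Hill equation; tetraoctylammonium bromide positive control.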

Test [9] is described as follows: Cell Viability - LYMP2-022 (AID 987). Further: nearly all actives have a fitted effect of over 55% in size. Further: potency means the concentration at half of the fitted maximal effect. In outline:
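Luminescent ATP read-out (CellTiter-Glo, 30 min, RT) after 24 hr, 37 C compound exposure of 2500 human lymphoblastoid cells/well in complete medium. Cytotoxicity taken as concentration-dependent ATP loss; AC50 from standard Hill equation.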

Test [10] is described as follows: Cell Viability - LYMP2-024 (AID 988). Further: nearly all actives have a fitted effect of over 60% in size. Further: potency means the concentration at half of the fitted maximal effect.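 On activity change, negative = cytotoxicity: plate controls were DMSO only for no effect and 92 µM tetraoctylammonium bromide for full effect.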 An outline of the steps: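 ATP-based luminescence (CellTiter-Glo, 30 min RT) after 24 h compound exposure at 37 C of 2500 lymphoblastoid cells/well; decrease in ATP taken as cytotoxicity. qHTS concentration-response fitted to standard Hill equation for AC50.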
Test [11] can be described thus: Cell Viability - LYMP2-026 (AID 989). Further: nearly all actives have a fitted effect of over 50% in size. Further: potency means the concentration at half of the fitted maximal effect. An outline of the steps: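 qHTS cytotoxicity: 2500 cells/well, 5 hr 37 C, compound 24 hr 37 C, CellTiter-Glo 30 min RT, luminescence. Tetraoctylammonium bromide positive control. AC50 via standard Hill fit.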
Test [12] deals with Vitamin D3 receptor (Homo sapiens) (UniProt P11473). The experiment in a line: qHTS assay for small molecule antagonists of vitamin D receptor signaling (AID 588541; calls by dose curve; further: potency means the concentration at half of the fitted maximal effect). In outline:
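VDR-UAS-bla HEK293T cells in 2% charcoal-stripped FBS were stimulated with 1-alpha,25-dihydroxyvitamin D3 (3 nM final) plus compound for 16 h at 37 C. The beta-lactamase CCF4 readout was normalized to 50 nM agonist and DMSO, and Hill fits gave IC50.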

Test [13] has the same target. The experiment in a line: qHTS assay for small molecule agonists of vitamin D receptor signaling (AID 588543; calls by dose curve;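 further: 0% = DMSO basal and 100% = reference agonist control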). In outline:
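Agonist-mode beta-lactamase reporter: HEK293T VDR-UAS-bla cells in charcoal-stripped 2% FBS, compound series 16 h 37 C, CCF4 2 h RT. EC50 from Hill fit, scaled against DMSO and 50 nM calcitriol control.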

The target of test [14] is Thyroid hormone receptor beta (Homo sapiens) (UniProt P10828). The experiment in a line: qHTS assay for small molecule agonists of thyroid hormone receptor beta signaling (AID 588545; calls by dose curve). An outline of the steps:
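HEK 293 TR-UAS-bla; agonist mode; 18 hrs, 37 C; CCF4, ex 405/em 460 and 530 nm; norm. T3 10 nM = 100%, DMSO = 0%; Hill fit → EC50, efficacy.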

The target of test [15] is Voltage-gated inwardly rectifying potassium channel KCNH2 (Homo sapiens) (UniProt Q12809). The experiment in a line: qHTS Assay for Small Molecule Inhibitors of the Human hERG Channel Activity (AID 588834).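 Further: lower thallium flux fluorescence means stronger hERG block; nearly all actives have a fitted effect of over 50% in size.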 Further: potency means the concentration at half of the fitted maximal effect. In outline:
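hERG block measured as reduced thallium-dye (FluxOR) fluorescence after stimulation buffer addition, read over 2 min. Cells were hERG-BacMam-transduced U2OS exposed to compound ~10 min […]; concentration-response fitted with Hill equation for AC50.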

Test [16] is described as follows: qHTS assay for small molecule disruptors of the mitochondrial membrane potential - 5 hr assay (AID 651755; calls by dose curve; further: nearly all actives have a fitted effect of over 40% in size; further: potency means the concentration at half of the fitted maximal effect). In outline:
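Read-out: ratiometric Mito-MPS fluorescence, green monomer (ex 490/em 535) vs red mitochondrial aggregate (ex 540/em 590). HepG2 cells treated 5 hr at 37C before 30 min dye loading.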

Test [17] concerns the target Nuclear receptor ROR-gamma (Homo sapiens) (UniProt P51449). The experiment in a line: qHTS assay for small molecule antagonists of the retinoid-related orphan receptor gamma (ROR-gamma) signaling pathway (AID 651802). Further: nearly all actives have a fitted effect of over 60% in size. Further: potency means the concentration at half of the fitted maximal effect. In outline: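 Luciferase read-out: ONE-Glo luminescence after 30 min at room temperature, following 16hr doxycycline induction at 37C, 5% CO2 of CHO cells with TET-inducible ROR and RORE-LUC reporter; decreased luminescence = reduced reporter activity.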

Test [18] can be described thus: qHTS assay for small molecule antagonists of the retinoid-related orphan receptor gamma (ROR-gamma) signaling pathway - cell viability counter screen (AID 720652; active means well fitted curve in the direction sought with a large enough effect in the repeat runs; an effect the other way counts as inactive or inconclusive;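 further: compound exposure lasted 16 hr before ATP read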; further: potency means the concentration at half of the fitted maximal effect;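 on activity change, negative = cytotoxicity: CHO reporter cells with doxycycline-induced ROR-gamma expression; on the % scale 0 is the no-effect control and ±100 the full control effect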). An outline of the steps:
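CHO RORE-LUC/TET-ROR line, 1,000 cells/well, 37 C 5% CO2 5 hr; cpd or DMSO + doxycycline induction, 16 hr. CellTiter-Glo, 30 min RT, luminescence = ATP content.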

A short description of test [19]: qHTS assay for small molecule agonists of the antioxidant response element (ARE) signaling pathway measured by Nrf2-dependant transcriptional activity - cell viability counter screen (AID 720653; active means well fitted curve in the direction sought with a large enough effect in the repeat runs; an effect the other way counts as inactive or inconclusive; further: potency means the concentration at half of the fitted maximal effect; on max response: on the % scale 0 is the no-effect control and ±100 the full control effect). The settings on record: ARE-bla HepG2 viability, CellTiter-Glo ATP luminescence, 16 h; max response: hits give low values. An outline of the steps: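 ARE-bla HepG2 cells treated with compounds for 16 h at 37C; this counter screen measures viability as intracellular ATP by CellTiter-Glo luminescence after 30 min at room temperature.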

A short description of test [20]: Cellular Toxicity (caspase-3) NIH 3T3 (AID 666).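 Further: caspase signal read after 16 h compound exposure; 0% = DMSO basal and 100% = 100 µM tamoxifen stimulation.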 An outline of the steps:
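NIH 3T3, 1000 cells/well, 5 hr settle then 16 hr compound at 37°C; Caspase-Glo 3/7, 20 min RT, luminescence. DMSO = basal, 100 uM tamoxifen = 100%. Hill-equation AC50, qHTS.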

Chain of Nuclear receptor ROR-gamma (Homo sapiens) (P51449 whole entry, looked up): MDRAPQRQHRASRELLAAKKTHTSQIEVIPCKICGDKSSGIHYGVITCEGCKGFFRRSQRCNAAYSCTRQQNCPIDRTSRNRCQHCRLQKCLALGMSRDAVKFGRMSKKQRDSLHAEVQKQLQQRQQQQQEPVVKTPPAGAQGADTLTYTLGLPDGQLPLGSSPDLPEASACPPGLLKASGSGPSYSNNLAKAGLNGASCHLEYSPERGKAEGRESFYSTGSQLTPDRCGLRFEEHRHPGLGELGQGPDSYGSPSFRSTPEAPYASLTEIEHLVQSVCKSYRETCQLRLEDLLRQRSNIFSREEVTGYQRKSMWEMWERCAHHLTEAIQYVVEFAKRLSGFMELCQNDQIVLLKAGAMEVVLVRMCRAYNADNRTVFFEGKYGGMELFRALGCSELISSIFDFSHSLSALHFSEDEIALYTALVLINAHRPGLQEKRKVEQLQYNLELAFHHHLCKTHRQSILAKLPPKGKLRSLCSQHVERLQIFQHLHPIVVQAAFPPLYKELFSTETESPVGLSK
Chain of Thyroid hormone receptor beta (Homo sapiens) (P10828 whole entry, looked up): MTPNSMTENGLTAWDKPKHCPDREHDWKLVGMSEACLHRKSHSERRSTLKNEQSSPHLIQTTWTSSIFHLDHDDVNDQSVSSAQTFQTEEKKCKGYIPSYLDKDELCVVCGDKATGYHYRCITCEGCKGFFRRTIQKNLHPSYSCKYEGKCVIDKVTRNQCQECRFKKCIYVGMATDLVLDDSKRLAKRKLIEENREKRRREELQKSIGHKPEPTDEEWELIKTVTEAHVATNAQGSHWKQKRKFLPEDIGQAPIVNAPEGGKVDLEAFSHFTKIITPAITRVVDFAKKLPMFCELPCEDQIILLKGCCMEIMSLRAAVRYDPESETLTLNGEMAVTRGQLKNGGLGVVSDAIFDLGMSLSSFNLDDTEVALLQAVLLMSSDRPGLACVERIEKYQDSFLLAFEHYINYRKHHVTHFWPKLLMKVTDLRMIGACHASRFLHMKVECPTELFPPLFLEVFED
Chain of Vitamin D3 receptor (Homo sapiens) (P11473 whole entry, looked up): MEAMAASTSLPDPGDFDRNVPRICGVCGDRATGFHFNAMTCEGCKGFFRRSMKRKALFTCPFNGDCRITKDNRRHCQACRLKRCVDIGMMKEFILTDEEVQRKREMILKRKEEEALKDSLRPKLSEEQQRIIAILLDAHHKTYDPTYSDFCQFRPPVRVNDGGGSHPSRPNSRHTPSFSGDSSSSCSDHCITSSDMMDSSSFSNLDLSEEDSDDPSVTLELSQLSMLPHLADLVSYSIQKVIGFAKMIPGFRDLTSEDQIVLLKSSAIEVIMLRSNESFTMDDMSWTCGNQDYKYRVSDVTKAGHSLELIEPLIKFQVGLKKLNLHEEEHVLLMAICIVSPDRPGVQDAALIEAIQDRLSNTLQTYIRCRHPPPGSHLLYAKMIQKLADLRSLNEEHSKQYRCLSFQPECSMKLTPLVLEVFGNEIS
Chain of Voltage-gated inwardly rectifying potassium channel KCNH2 (Homo sapiens) (Q12809 whole entry, looked up): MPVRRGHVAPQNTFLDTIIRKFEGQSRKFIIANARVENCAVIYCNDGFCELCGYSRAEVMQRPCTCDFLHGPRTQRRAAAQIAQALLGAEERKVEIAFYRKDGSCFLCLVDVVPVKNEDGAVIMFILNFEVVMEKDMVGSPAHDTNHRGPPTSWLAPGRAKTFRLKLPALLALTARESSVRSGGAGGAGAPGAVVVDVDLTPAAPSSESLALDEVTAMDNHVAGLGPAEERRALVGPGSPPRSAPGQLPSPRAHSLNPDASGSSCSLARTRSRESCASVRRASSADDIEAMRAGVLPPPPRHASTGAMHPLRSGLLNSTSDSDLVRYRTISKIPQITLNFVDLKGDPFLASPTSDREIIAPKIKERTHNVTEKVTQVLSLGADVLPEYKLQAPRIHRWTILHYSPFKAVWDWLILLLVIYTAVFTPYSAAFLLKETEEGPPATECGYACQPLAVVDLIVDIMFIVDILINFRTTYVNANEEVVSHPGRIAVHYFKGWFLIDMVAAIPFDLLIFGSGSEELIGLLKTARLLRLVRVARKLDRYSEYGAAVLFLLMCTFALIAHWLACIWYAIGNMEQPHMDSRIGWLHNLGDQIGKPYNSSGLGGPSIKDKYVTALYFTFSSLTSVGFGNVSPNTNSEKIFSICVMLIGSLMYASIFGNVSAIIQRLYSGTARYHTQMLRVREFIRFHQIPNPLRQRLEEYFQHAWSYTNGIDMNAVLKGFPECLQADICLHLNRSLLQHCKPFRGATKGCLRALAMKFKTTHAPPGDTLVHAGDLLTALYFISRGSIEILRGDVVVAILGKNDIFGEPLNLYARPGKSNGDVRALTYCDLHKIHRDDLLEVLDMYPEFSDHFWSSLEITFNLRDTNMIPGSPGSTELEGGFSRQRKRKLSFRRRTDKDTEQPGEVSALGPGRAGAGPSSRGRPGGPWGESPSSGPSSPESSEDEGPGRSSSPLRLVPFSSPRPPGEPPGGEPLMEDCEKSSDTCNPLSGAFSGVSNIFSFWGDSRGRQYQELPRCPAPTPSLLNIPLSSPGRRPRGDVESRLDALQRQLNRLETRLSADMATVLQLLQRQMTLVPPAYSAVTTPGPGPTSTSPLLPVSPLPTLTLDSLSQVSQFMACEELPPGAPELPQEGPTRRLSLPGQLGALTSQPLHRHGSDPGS

As for `CCC(C)Nc1ccc(NC(C)CC)cc1` (configuration not stated), the Potency is 5.01 µM (active) in test [1]; 3.98 µM (active) in test [2]; 5.01 µM (active) in [3]; 3.16 µM (active) in test [4]; 3.98 µM (active) in test [5]; 5.01 µM (active) in [6]. Also, the Potency in [7] is 3.16 µM (active); in test [8], 5.01 µM (active); in test [9], 2.51 µM (active); in test [10], 2 µM (active); in test [11] it was 7.94 µM (active); in [12], 6.31 µM (active). The Potency in [15] was 14.1 µM (active); in test [16], 59.6 µM (active); in test [17] it was 13.3 µM (active); in test [18] it was 8.41 µM (active); in test [19], 22.4 µM (active). The molecule was called inactive in test [13] and in test [14].

For `Cc1cc(O)c(C(C)(C)C)cc1Sc1cc(C(C)(C)C)c(O)cc1C`, the Potency result in [20] was “inactive”. Also, the Potency was 31.6 µM (active) in test [2]; 31.6 µM (active) in test [3]; 31.6 µM (active) in [4]; 39.8 µM (active) in [5]; 50.1 µM (active) in [6]; 50.1 µM (active) in test [7]. In addition, the Potency in test [8] is 31.6 µM (active); in test [9] it was 31.6 µM (active); in test [10] it was 39.8 µM (active); in test [11], 25.1 µM (active); in [15], 39.8 µM (active); in test [16], 16.8 µM (active). In addition, the Potency in test [17] was 4.22 µM (active); in [18], 18.8 µM (active). For the same molecule, in test [13], the call was inactive.

Consider `CCCCCC/C(C=O)=C\c1ccccc1`, for which the Potency result in test [1], in test [20], in [2], in test [3], in [4] and in [5] was “inactive” each time. Also, the Potency entry in [6], in [7], in test [8], in [9], in test [10] and in test [11] was “inactive” each time. Besides, the Potency entry in test [12], in [16], in [17] and in test [18] was “inactive” each time. Moreover, the call in test [13] and in [14] was inactive. For the same molecule, the max response in test [19] was 3.47%.

For the molecule `CO[C@H]1/C=C/O[C@@]2(C)Oc3c(C)c(O)c4c(O)c(c5c(c4c3C2=O)NC2(CCN(CC(C)C)CC2)N=5)=NC(=O)/C(C)=C\C=C\[C@H](C)[C@H](O)[C@@H](C)[C@@H](O)[C@@H](C)[C@H](OC(C)=O)[C@@H]1C`, in [1], the Potency is 20 µM (active). For the same molecule, the Potency entry in [20], in [2], in [12], in test [15], in test [16] and in test [17] was “inactive” in each case. Moreover, the Potency entry in [18] is “inactive”. Also, the call in [13] and in test [14] was inactive. Besides, in test [19], the max response was -17.5%.

Consider `O=C(OCC(COC(=O)c1ccccc1)(COC(=O)c1ccccc1)COC(=O)c1ccccc1)c1ccccc1`, for which the Potency result in [1], in test [20], in [2], in test [3], in [4] and in [5] was “inactive” in each case. Moreover, the Potency entry in [6], in test [7], in [8], in test [9], in [10] and in test [11] was “inactive” each time. Moreover, the Potency result in [15], in [17] and in [18] was “inactive” each time. In addition, the max response in [19] is 3.26%.

As to `Cc1ccc(S(=O)(=O)Oc2ccc(N=Nc3ccc(-c4ccc(N=Nc5c(O)ccc6cc(S(=O)(=O)O)cc(S(=O)(=O)O)c56)c(C)c4)cc3C)cc2)cc1`, the Potency result in test [20], in test [12], in test [15] and in test [18] was “inactive” throughout. The molecule was classed as inactive in test [13] and in [14].

Take `Cc1cc(Nc2ccc(O)cc2)ccc1N`: the activity change, negative = cytotoxicity in test [1] is -158% (active). The Potency in [3] is 50.1 µM (active); in test [4] it was 31.6 µM (active); in test [5], 39.8 µM (active); in [6] it was 50.1 µM (active); in test [7], 39.8 µM (active); in test [8], 39.8 µM (active). In addition, the Potency in test [9] was 31.6 µM (active); in test [10], 25.1 µM (active); in test [11], 50.1 µM (active); in [17], 21.1 µM (active). Also, the Potency entry in test [12] and in [15] was “inactive” each time. Further, the call in test [13] and in [14] was inactive.

As to `CN(C)c1ccc(C2(c3ccc(N(C)C)cc3)OC(=O)c3cc(N(C)C)ccc32)cc1`, the Potency result in test [20], in test [2], in [3], in test [4], in test [5] and in [6] was “inactive” in each case. For the same molecule, the Potency entry in test [7], in test [8], in test [9], in test [10], in [11] and in [12] was “inactive” in each case. Further, the Potency result in [17] and in test [18] was “inactive” throughout. The max response in test [19] was 7.4%.
